Data published in PubChem BioAssay.
Measured potencies and affinities stand elsewhere. Unmarked numbers belong to inactive results. The rule behind the calls is not given here.

assay: A2780 ovarian cancer cell cytotoxicity, dose response, cytotoxicity control, plate reader, dry powder samples (AID 743046); settings: series mostly up to 35 µM; activity change, negative = cytotoxicity: at the top concentration;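 note: 0% = neutral control wells and -100% = cytotoxic reference compound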

Structure (SMILES) | activity change, negative = cytotoxicity
C[C@@H]1CN([C@H](C)CO)C(=O)c2cc(NC(=O)Nc3ccc(F)cc3)ccc2O[C@@H](C)CCCCO[C@@H]1CN(C)Cc1ccc2c(c1)OCO2 | 6.53%
Cc1noc(C)c1S(=O)(=O)N(C)C[C@@H]1OCCCC[C@H](C)Oc2ccc(NS(=O)(=O)c3ccc(Cl)cc3)cc2C(=O)N([C@H](C)CO)C[C@@H]1C | 13.2%
C[C@@H]1CCCCO[C@@H](CN(C)C(=O)Nc2cccc3ccccc23)[C@H](C)CN([C@H](C)CO)C(=O)c2cc(NS(=O)(=O)c3ccccc3)ccc2O1 | 0.617%
COc1ccc(NC(=O)Nc2ccc3c(c2)C(=O)N([C@@H](C)CO)C[C@@H](C)[C@@H](CN(C)CC2CCCCC2)OCCCC[C@@H](C)O3)cc1 | 10.8%
C[C@@H]1CN([C@@H](C)CO)C(=O)Cc2cc(NC(=O)CCC(F)(F)F)ccc2O[C@H]1CN(C)Cc1ccc(-c2ccccc2)cc1 | 16.4%
CCCNC(=O)Nc1ccc2c(c1)OC[C@H](C)N(Cc1ccc(-c3ccccn3)cc1)C[C@@H](C)[C@@H](OC)CN(C)C2=O | 0.782%
O=S(=O)(c1ccccc1F)N1CC[C@@H]2[C@@H](CO)Nc3ccc(C4=CCCCC4)cc3[C@@H]21 | 22.3%
CN1c2ccc(-c3cccc(F)c3)cc2[C@@H]2[C@@H](CCN2C(=O)Cc2ccccc2)[C@@H]1CO | -1.14%
C[C@H](CO)N1C[C@H](C)[C@@H](CN(C)S(=O)(=O)c2ccc(Cl)cc2)OCCCC[C@H](C)Oc2ccc(NS(=O)(=O)c3ccc(Cl)cc3)cc2C1=O | 4.88%
C[C@@H]1CN([C@H](C)CO)C(=O)Cc2cc(NC(=O)Nc3ccc(F)cc3)ccc2O[C@H]1CN(C)Cc1ccc(Cl)c(Cl)c1 | 18.8%
C[C@@H]1CCCCO[C@H](CN(C)Cc2ccc(C(F)(F)F)cc2)[C@H](C)CN([C@H](C)CO)C(=O)c2cc(NS(=O)(=O)c3cccs3)ccc2O1 | 9.68%
O=C(C[C@H]1CC[C@H]2[C@@H](COC[C@@H](O)CN2Cc2ccc(Oc3ccccc3)cc2)O1)N1CCCCC1 | -1.16%
C[C@@H]1CCCCO[C@H](CN(C)Cc2ccc(C(F)(F)F)cc2)[C@H](C)CN([C@@H](C)CO)C(=O)c2cc(NS(=O)(=O)c3cccs3)ccc2O1 | -1.41%
C[C@@H]1CCCCO[C@@H](CN(C)Cc2ccc(C(F)(F)F)cc2)[C@@H](C)CN([C@@H](C)CO)C(=O)c2cc(NS(=O)(=O)c3ccccc3)ccc2O1 | 5.56%
C[C@@H]1CCCCO[C@@H](CN(C)Cc2ccc(C(F)(F)F)cc2)[C@@H](C)CN([C@@H](C)CO)C(=O)c2cc(NS(=O)(=O)c3ccc(F)cc3)ccc2O1 | -3.88% [at 30 µM]
COc1ccc(NC(=O)Nc2ccc3c(c2)CC(=O)N([C@H](C)CO)C[C@@H](C)[C@@H](CN(C)Cc2ccc(Oc4ccccc4)cc2)O3)cc1 | 9.51%
C[C@@H]1CCCCO[C@H](CN(C)Cc2ccc(Cl)c(Cl)c2)[C@H](C)CN([C@@H](C)CO)C(=O)c2cc(NC(=O)Nc3ccccc3)ccc2O1 | -7.59%
O=C(Nc1ccc(Cl)c(Cl)c1)N[C@@H]1CC[C@H](CCn2cc(C3CCCCC3)nn2)O[C@H]1CO | -25.8%
C[C@@H]1CN([C@H](C)CO)S(=O)(=O)c2ccc(C#CC3CCCC3)cc2O[C@@H]1CN(C)C(=O)Cc1ccncc1 | 35.3%
C[C@@H]1CCCCO[C@H](CN(C)Cc2ccc(C(F)(F)F)cc2)[C@H](C)CN([C@H](C)CO)C(=O)c2cc(NS(=O)(=O)c3ccccc3)ccc2O1 | 19.1%
COc1cccc(S(=O)(=O)N2CC[C@H]3[C@@H](CO)N(C)c4ccc(C#Cc5ccc(F)cc5)cc4[C@H]32)c1 | -3.09%

assay: cytotoxicity in OVCAR8 ovarian cancer cells, dose response, PAX8 project, cell-based, plate reader, dry powder samples (AID 743197); settings: series mostly up to 35 µM; activity change, negative = cytotoxicity: at the top concentration

Structure (SMILES) | activity change, negative = cytotoxicity
Cc1noc(C)c1S(=O)(=O)N(C)C[C@@H]1OCCCC[C@H](C)Oc2ccc(NS(=O)(=O)c3ccc(Cl)cc3)cc2C(=O)N([C@H](C)CO)C[C@@H]1C | -8.7%
COc1ccc(NC(=O)Nc2ccc3c(c2)C(=O)N([C@@H](C)CO)C[C@@H](C)[C@@H](CN(C)CC2CCCCC2)OCCCC[C@@H](C)O3)cc1 | 12.9%
C[C@H]1CN([C@@H](C)CO)C(=O)c2cc(NS(=O)(=O)c3ccccc3)ccc2O[C@@H]1CN(C)Cc1ccc(Oc2ccccc2)cc1 | -14.4%
C[C@@H]1CN([C@@H](C)CO)C(=O)Cc2cc(NC(=O)CCC(F)(F)F)ccc2O[C@H]1CN(C)Cc1ccc(-c2ccccc2)cc1 | 19%
O=S(=O)(c1ccccc1F)N1CC[C@@H]2[C@@H](CO)Nc3ccc(C4=CCCCC4)cc3[C@@H]21 | 2.38%
C[C@H](CO)N1C[C@H](C)[C@@H](CN(C)S(=O)(=O)c2ccc(Cl)cc2)OCCCC[C@H](C)Oc2ccc(NS(=O)(=O)c3ccc(Cl)cc3)cc2C1=O | 2.41%
C[C@@H]1CN([C@H](C)CO)C(=O)Cc2cc(NC(=O)Nc3ccc(F)cc3)ccc2O[C@H]1CN(C)Cc1ccc(Cl)c(Cl)c1 | 8.01%
C[C@@H]1CCCCO[C@H](CN(C)Cc2ccc(C(F)(F)F)cc2)[C@H](C)CN([C@H](C)CO)C(=O)c2cc(NS(=O)(=O)c3cccs3)ccc2O1 | 4.52%
O=C(C[C@H]1CC[C@H]2[C@@H](COC[C@@H](O)CN2Cc2ccc(Oc3ccccc3)cc2)O1)N1CCCCC1 | -19.4%
C[C@@H]1CCCCO[C@H](CN(C)Cc2ccc(C(F)(F)F)cc2)[C@H](C)CN([C@@H](C)CO)C(=O)c2cc(NS(=O)(=O)c3cccs3)ccc2O1 | -3.25%
C[C@@H]1CCCCO[C@@H](CN(C)Cc2ccc(C(F)(F)F)cc2)[C@@H](C)CN([C@@H](C)CO)C(=O)c2cc(NS(=O)(=O)c3ccc(F)cc3)ccc2O1 | -0.838% [at 30 µM]
COc1ccc(NC(=O)Nc2ccc3c(c2)CC(=O)N([C@H](C)CO)C[C@@H](C)[C@@H](CN(C)Cc2ccc(Oc4ccccc4)cc2)O3)cc1 | 2.76%
C[C@@H]1CCCCO[C@H](CN(C)Cc2ccc(Cl)c(Cl)c2)[C@H](C)CN([C@@H](C)CO)C(=O)c2cc(NC(=O)Nc3ccccc3)ccc2O1 | 12.4%
O=C(Nc1ccc(Cl)c(Cl)c1)N[C@@H]1CC[C@H](CCn2cc(C3CCCCC3)nn2)O[C@H]1CO | 2.73%
C[C@@H]1CN([C@H](C)CO)S(=O)(=O)c2ccc(C#CC3CCCC3)cc2O[C@@H]1CN(C)C(=O)Cc1ccncc1 | 6.96%
COc1cccc(S(=O)(=O)N2CC[C@H]3[C@@H](CO)N(C)c4ccc(C#Cc5ccc(F)cc5)cc4[C@H]32)c1 | 26.7%
